Records with an inconclusive call do not appear. Calls of active or inactive are those of the source. Unless noted, calls follow the shape of the dose curve; as a rule, active = well fitted curve in the direction sought with a large enough effect in the repeat runs; inconclusive = weak or mixed curves; inactive = no such curve, though single readings can be large; an effect the other way counts as inactive or inconclusive.
How the values were obtained:
[1] = qHTS assay to identify small molecule agonists of the peroxisome proliferator-activated receptor delta (PPARd) signaling pathway - cell viability counter screen (AID 743211); also: nearly all actives have a fitted effect of over 55% in size
Outline: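 PPARd-bla HEK293H cells (3000/well) were pre-incubated 5 h at 37 C, then exposed to compound for 17 h at 37 C. After 2 h with LiveBLAzer substrate, CellTiter-Glo was added to the same wells; luminescence read after 30 min at room temperature.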

[2] = target: Peroxisome proliferator-activated receptor delta (Homo sapiens) (UniProt Q03181); assay: qHTS assay to identify small molecule agonists of the peroxisome proliferator-activated receptor delta (PPARd) signaling pathway (AID 743212; calls by dose curve)
Outline: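 Cells expressing a UAS-driven beta-lactamase reporter (PPARd-bla HEK293H) were given test compounds after a 5 h settle and kept at 37 C. Reporter activity was then measured as FRET fluorescence using LiveBLAzer B/G substrate.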

[3] = qHTS assay to identify small molecule antagonists of the peroxisome proliferator-activated receptor delta (PPARd) signaling pathway - cell viability counter screen (AID 743213); also: nearly all actives have a fitted effect of over 50% in size
Outline: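 Viability counter-screen, qHTS format: PPARd-bla HEK293H, L165041 300 nM final, 17 h compound exposure at 37 C, CellTiter-Glo luminescence after 30 min RT.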

[4] = target: Peroxisome proliferator-activated receptor delta (Homo sapiens) (UniProt Q03181); assay: qHTS assay to identify small molecule antagonists of the peroxisome proliferator-activated receptor delta (PPARd) signaling pathway (AID 743215; active = well fitted inhibition curve with a large enough effect in the signal ratio in the repeat runs, not every such curve was filed as active; the % refers to the signal ratio;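 also: cells stimulated with agonist L165041 at 300 nM final during compound exposure; series mostly up to about 62 µM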)
Outline: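 HEK293H GeneBLAzer PPARd UAS-bla reporter cells; cpd + L165041 300 nM final, 17 h 37 C; LiveBLAzer B/G FRET substrate 2 h RT; fluorescence intensity read-out. Antagonist mode.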

[5] = target: Bile acid receptor (Homo sapiens) (UniProt Q96RI1); assay: qHTS assay to identify small molecule antagonists of the farnesoid-X-receptor (FXR) signaling pathway (AID 743217; active = well fitted inhibition curve with a large enough effect in the signal ratio in the repeat runs, not every such curve was filed as active; the % refers to the signal ratio)
Outline: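 Read-out: beta-lactamase FRET fluorescence (LiveBLAzer B/G substrate, 2 h, room temperature) in GeneBLAzer FXR-UAS-bla HEK 293T cells. Compounds were co-dosed with 50 uM chenodeoxycholic acid (final) and incubated 16 h at 37 °C.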

[6] = qHTS assay to identify small molecule agonists of the farnesoid-X-receptor (FXR) signaling pathway - cell viability counter screen (AID 743218); also: nearly all actives have a fitted effect of over 45% in size
Outline: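 Luminescence from CellTiter-Glo, read after 30 min at RT, reports viability of GeneBLAzer FXR-UAS-bla HEK 293T cells treated 16 h with compounds in the wells used for the beta-lactamase reporter.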

[7] = target: Bile acid receptor (Homo sapiens) (UniProt Q96RI1); assay: qHTS assay to identify small molecule agonists of the farnesoid-X-receptor (FXR) signaling pathway (AID 743220; active = well fitted activation curve with a large enough effect in the signal ratio in the repeat runs, not every such curve was filed as active; the % refers to the signal ratio)
Outline: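 FXR-UAS-bla HEK 293T cells carrying a UAS-driven beta-lactamase reporter were plated for 5 h at 37C/5% CO2, then exposed to DMSO-dissolved Tox21 10K compounds for 16 h at 37C. A LiveBLAzer B/G FRET substrate was loaded for 2 h at room temperature before fluorescence reading.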

[8] = target: Vitamin D3 receptor (Homo sapiens) (UniProt P11473); assay: qHTS assay to identify small molecule agonists of the vitamin D receptor (VDR) signaling pathway (AID 743222; calls by dose curve)
Outline: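 Beta-lactamase reporter readout (LiveBLAzer B/G FRET, 2 h RT) in VDR-bla cells after 16 h compound treatment at 37C, 5% CO2; cells pre-incubated 4 h before pin transfer of DMSO solutions.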

[9] = qHTS assay to identify small molecule antagonists of the vitamin D receptor (VDR) signaling pathway - cell viability counter screen (AID 743225); also: nearly all actives have a fitted effect of over 50% in size
Outline: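 VDR-UAS-bla HEK 293T cells were plated and incubated 4 h at 37C, then dosed with compound plus 3 nM (final) 1-alpha,25-dihydroxyvitamin D3 for 16 h. After the 2 h beta-lactamase read, viability in the same wells was read as CellTiter-Glo luminescence after 30 min at room temperature.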

[10] = qHTS assay to identify small molecule agonists of the NFkB signaling pathway (AID 1159509; active = well fitted curve in the direction sought with a large enough effect in the signal ratio in the repeat runs, not every such curve was filed as active; the % refers to the signal ratio; also: series mostly up to about 61 µM)
Outline: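 Pathway activation was measured in ME-180 cells stably expressing beta-lactamase under NF-kB response element control. Substrate cleavage was read as the 460/530 nm emission shift after 5 hr compound incubation.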

[11] = qHTS assay to identify small molecule agonists of the NFkB signaling pathway - cell viability counter screen (AID 1159515; calls by dose curve; also: series mostly up to about 61 µM; nearly all actives have a fitted effect of over 55% in size)
Outline: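 ME-180 NFkB-bla cells, 2,000/well; overnight attach; compound 5 hr, 37 C/5% CO2; LiveBLAzer substrate 1.5 hr RT; then CellTiter-Glo in same wells, 30 min RT, luminescence read.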

[12] = qHTS assay to identify small molecule agonists of the endoplasmic reticulum stress response signaling pathway (AID 1159516; active = well fitted activation curve with a large enough effect in the signal ratio in the repeat runs, not every such curve was filed as active; the % refers to the signal ratio)
Outline: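 HeLa ESRE-bla reporter line; cpd 5 h, 37 C/5% CO2; LiveBLAzer B/G FRET substrate 2 h RT; ex 405, em 460/530 nm.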

[13] = qHTS assay to identify small molecule antagonists of the retinoid-related orphan receptor gamma (ROR-gamma) signaling pathway - cell viability counter screen (AID 1159520); also: nearly all actives have a fitted effect of over 50% in size
Outline: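 Tet-on ROR gamma CHO cells (1,000/well) were plated 4 hr, given compounds in DMSO for 2 hr at 37 C, then induced with 1 uM final doxycycline for 16 hr. Viability was read as ATP by CellTiter-Glo luminescence after 30 min.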

[14] = target: Nuclear receptor ROR-gamma (Homo sapiens) (UniProt P51449); assay: qHTS assay to identify small molecule antagonists of the retinoid-related orphan receptor gamma (ROR-gamma) signaling pathway (AID 1159521;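 also: CHO cells with doxycycline inducible ROR-gamma driving an RORE luciferase reporter; top concentration of the series differs between compounds; nearly all actives have a fitted effect of over 50% in size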)
Outline: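 Tet-on ROR-gamma CHO cells with ROR response element-luciferase reporter; compounds added 2 hr before 1 uM doxycycline induction, then 16 hr at 37 C. Antagonism scored as decreased ONE-Glo luminescence.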

[15] = qHTS assay to identify small molecule agonists of the AP-1 signaling pathway - cell viability counter screen (AID 1159525; calls by dose curve; also: nearly all actives have a fitted effect of over 55% in size)
Outline: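 Each titration point was normalised to DMSO and tetra n-octyl ammonium bromide controls. The read was Cell Titer Glo luminescence after 30 min at RT, following 5 h compound exposure of ME-180 AP-1-bla cells at 37 °C.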

[16] = qHTS assay to identify small molecule agonists of the AP-1 signaling pathway (AID 1159526; calls by dose curve)
[17] = qHTS assay to identify small molecule antagonists of the farnesoid-X-receptor (FXR) signaling pathway - cell viability counter screen (AID 743221; active = well fitted cell-killing curve with a large enough effect in the repeat runs, not every such curve was filed as active; also: nearly all actives have a fitted effect of over 50% in size)
Outline: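 GeneBLAzer FXR-UAS-bla HEK 293T cells, compound plus chenodeoxycholic acid (50 uM final), 16 h at 37 C. CellTiter-Glo added to the same wells after the beta-lactamase read; luminescence read after 30 min at room temperature as viability.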

[18] = target: Vitamin D3 receptor (Homo sapiens) (UniProt P11473); assay: qHTS assay to identify small molecule antagonists of the vitamin D receptor (VDR) signaling pathway (AID 743223; active = well fitted inhibition curve with a large enough effect in the signal ratio in the repeat runs, not every such curve was filed as active; the % refers to the signal ratio)
Outline: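 VDR-bla cells were treated with compound plus 3 nM final 1alpha,25-dihydroxyvitamin D3 for 16 h at 37C. Beta-lactamase reporter read by B/G FRET substrate fluorescence after 2 h at room temperature. qHTS format.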

[19] = qHTS assay to identify small molecule agonists of the vitamin D receptor (VDR) signaling pathway - cell viability counter screen (AID 743224)
Outline: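 Cytotoxicity counter screen: VDR-bla cells, 16 h compound exposure at 37C, 5% CO2; CellTiter-Glo luminescence, 30 min RT, same wells as bla read.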

[20] = qHTS assay to identify small molecule agonists of the endoplasmic reticulum stress response signaling pathway - cell viability counter screen (AID 1159517; calls by dose curve)
Outline: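 Cpd-treated ESRE-bla HeLa (5 hr, 37 C) → LiveBLAzer 2 hr RT → CellTiter-Glo 30 min RT → luminescence.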

Measured: Potency

Chain of Bile acid receptor (Homo sapiens) (Q96RI1 whole entry, looked up): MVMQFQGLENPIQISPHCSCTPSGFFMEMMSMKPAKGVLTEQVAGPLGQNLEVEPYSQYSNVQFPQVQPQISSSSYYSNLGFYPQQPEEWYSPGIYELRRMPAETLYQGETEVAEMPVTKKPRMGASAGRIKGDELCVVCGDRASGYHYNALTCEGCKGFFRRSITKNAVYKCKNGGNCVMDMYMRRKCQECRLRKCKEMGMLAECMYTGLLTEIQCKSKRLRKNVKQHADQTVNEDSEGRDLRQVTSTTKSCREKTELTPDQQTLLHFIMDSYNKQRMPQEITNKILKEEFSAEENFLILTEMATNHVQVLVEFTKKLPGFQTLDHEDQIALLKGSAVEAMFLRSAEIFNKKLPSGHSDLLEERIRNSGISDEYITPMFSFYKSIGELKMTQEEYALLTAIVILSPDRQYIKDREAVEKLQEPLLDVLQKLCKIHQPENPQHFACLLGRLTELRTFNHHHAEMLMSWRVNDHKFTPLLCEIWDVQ
Chain of Peroxisome proliferator-activated receptor delta (Homo sapiens) (Q03181 whole entry, looked up): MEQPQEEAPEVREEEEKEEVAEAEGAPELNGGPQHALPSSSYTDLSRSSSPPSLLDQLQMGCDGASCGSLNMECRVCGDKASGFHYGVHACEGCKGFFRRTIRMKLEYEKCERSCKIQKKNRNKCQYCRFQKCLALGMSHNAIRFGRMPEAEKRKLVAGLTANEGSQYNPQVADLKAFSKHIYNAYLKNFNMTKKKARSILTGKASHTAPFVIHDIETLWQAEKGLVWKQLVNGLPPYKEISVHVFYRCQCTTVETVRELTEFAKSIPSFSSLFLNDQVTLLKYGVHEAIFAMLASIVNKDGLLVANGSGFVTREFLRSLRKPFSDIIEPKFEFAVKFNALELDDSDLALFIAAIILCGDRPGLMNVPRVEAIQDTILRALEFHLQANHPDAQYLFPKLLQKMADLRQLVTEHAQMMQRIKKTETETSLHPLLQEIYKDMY
Chain of Vitamin D3 receptor (Homo sapiens) (P11473 whole entry, looked up): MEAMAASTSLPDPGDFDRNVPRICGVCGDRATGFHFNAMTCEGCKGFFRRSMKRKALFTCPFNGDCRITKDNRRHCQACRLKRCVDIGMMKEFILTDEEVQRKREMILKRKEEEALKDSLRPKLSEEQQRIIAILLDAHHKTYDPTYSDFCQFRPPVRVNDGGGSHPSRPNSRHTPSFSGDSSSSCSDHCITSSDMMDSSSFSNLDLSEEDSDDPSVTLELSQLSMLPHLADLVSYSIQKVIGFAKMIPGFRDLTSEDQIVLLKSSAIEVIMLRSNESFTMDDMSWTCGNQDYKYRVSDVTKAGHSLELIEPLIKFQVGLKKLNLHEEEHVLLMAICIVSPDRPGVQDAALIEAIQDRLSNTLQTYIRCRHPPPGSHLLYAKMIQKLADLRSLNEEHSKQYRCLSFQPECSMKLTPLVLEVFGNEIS

O=C(c1ccc(O)cc1)c1ccc(O)c(O)c1O
not listed: [17] | [18] | [19] | [20]
inactive: all other assays above

CCOc1cc([N+](=O)[O-])c(OCC)cc1N1CCOCC1
not listed: [2] | [4] | [5] | [7] | [8] | [14]
inactive: all other assays above

O=C(OCC1(COC(=O)c2cccnc2)CCCC(COC(=O)c2cccnc2)(COC(=O)c2cccnc2)C1O)c1cccnc1
not listed: [5] | [6] | [7] | [18] | [20]
inactive: all other assays above

CC(=O)NCCCCCC(=O)O
not listed: [5] | [7] | [20]
inactive: all other assays above

NCCS
not listed: [7] | [14] | [20]
inactive: all other assays above

O=C1c2ccccc2C(=O)c2cc(S(=O)(=O)O)ccc21
not listed: [5] | [7] | [14]
inactive: all other assays above

CC(C)NCC(O)COc1ccc(COCCOC(C)C)cc1 (configuration not stated)
not listed: [6] | [14] | [18]
inactive: all other assays above

C[Si](C)(C)C
not listed: [3] | [5] | [7] | [14] | [18]
inactive: all other assays above

CCOC(=O)c1ccc(OC(=O)CCCCCN=C(N)N)cc1
not listed: [4] | [5] | [6] | [7] | [8] | [18] | [20]
inactive: all other assays above

CC(C)NCC(O)COc1cccc2[nH]ccc12 (configuration not stated)
not listed: [5] | [6] | [7] | [8] | [20]
inactive: all other assays above

Cc1c(I)c(=O)n(-c2ccccc2)n1C
not listed: [5] | [7] | [8] | [18] | [20]
inactive: all other assays above

CCN(CC)CC(=O)Nc1c(C)cccc1C
not listed: [2] | [4] | [8] | [14] | [18]
inactive: all other assays above

O=Cc1ccc(Cl)c(Cl)c1
not listed: [5] | [6] | [7] | [9] | [14]
inactive: all other assays above

O=C1c2cccc3c2[C@H](CCC3)CN1[C@@H]1CN2CCC1CC2
not listed: [5] | [7] | [14] | [18]
inactive: all other assays above

CN=C(NC#N)Nc1ccc(C2=NNC(=O)CC2C)cc1 (configuration not stated)
not listed: [5] | [7] | [8] | [14] | [18]
inactive: all other assays above

Reference: PubChem BioAssay (Tox21)
